# Screens as filed in PubChem BioAssay.
# HT1080 IDH1KD tx – kills HT-1080 cells with IDH1 knockdown; HT-1080 IDH1 knockdown viability, ATP luminescence, 48 h; Potency, µM (titrated, usually from 46.1 µM), inactives show at the highest dose activity, negative = toxicity, hits mostly cytotoxic; actives 2% (n = 360,000); AID 686971;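 further: potency means the concentration at half of the fitted maximal effect; 0% = DMSO wells and -100% = cell-free medium wells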
#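 CellTiter-Glo luminescence after 48 h compound exposure at 37 degrees C of IDH1-knockdown HT-1080 cells in 5% FBS RPMI. %Activity scaled between DMSO wells and cell-free media wells, with curves fitted and assigned curve classes.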
# IL1B secr inh – inflammasome signaling inhibition, IL-1 beta readout | THP-1 LPS/ATP IL-1B secretion, AlphaLISA, 16 h; active compounds read low | activity change, % at 57.5 µM | AID 743279 | actives 4.7% (n = 360,000); in the data active means activity change below about -50%; inconclusive means mostly about -30% to -49%; further: on the % scale 0 is the no-effect control and ±100 the full control effect
#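 THP-1 cells pretreated 1 hr with compounds (up to 57.5 uM final), then stimulated with LPS (250 ng/mL final) plus ATP (1.25 mM final); secreted IL-1B measured by AlphaLISA after 16 hr, decreased signal indicating inhibition.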
# HT1080NT lethal – kills 2HG-producing HT-1080-NT fibrosarcoma cells; actives 1.6% (n = 360,000); HT-1080-NT fibrosarcoma viability, CellTiter-Glo ATP luminescence, 48 h; Potency, µM (titrated, usually from 46.1 µM), without a hit: at the top dose activity, negative = less viability, usual class: cytotoxic;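 further: NT is the 2HG producing partner of a matched IDH1 knockdown line; potency means the concentration at half of the fitted maximal effect; 0% = DMSO-treated cells and -100% = media-only wells without cells; nearly all actives have a fitted effect of over 55% in size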
#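 A 48-hour cytotoxicity screen used HT-1080-NT cells plated 2 hours before compound delivery. ATP-based CellTiter-Glo luminescence measured viability, normalized to DMSO and no-cell controls.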
# TGFb SMAD3 inh – inhibitors of TGF-b signaling | HepG2 CAGA-GFP TGF-b/SMAD3 reporter, GFP fluorescence, 18 h; TGF-beta stimulated, 500 pg/mL final | Potency, µM (doses to about 46.1 µM), without a hit: at the top dose activity, negative = inhibition, most hits filed as inhibitors | actives 1.2% (n = 410,000); further: potency means the concentration at half of the fitted maximal effect; on the % scale 0 is the no-effect control and ±100 the full control effect; nearly all actives have a fitted effect of over 65% in size
#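 HEPG2 CAGA-GFP cells (1000/well, DMEM with 1% FBS) were pre-incubated 2 h at 37 degrees C, given compound by pin tool, then stimulated with TGF-beta at 500 pg/mL final for 18 h before per-cell GFP fluorescence imaging.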
# HepG2 viability – counter-screen for TGF-b inhibitors: cytotoxicity in HepG2 cells; HepG2 CAGA-GFP viability, ATP luminescence, 18 h; Potency, µM (highest dose often 46.1 µM), for inactives: top-dose activity change, negative = cytotoxicity, hits mostly cytotoxic; actives 0.76% (n = 410,000); AID 588856; further: potency means the concentration at half of the fitted maximal effect
#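 CellTiter-Glo luminescence gave cytotoxicity after 18 hours at 37 degrees C. The cells were HepG2 CAGA-GFP in 1% FBS DMEM, stimulated with 500 pg/mL TGF-beta after compound addition. %Activity was normalised to no-cell wells (complete cell-killing) and DMSO (no toxicity), and curves were fitted and classified.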
# Giardia kill – kills Giardia lamblia; Giardia lamblia trophozoite viability; activity change, % at 7.66 µM, hits read low; actives 0.15% (n = 340,000); AID 540267; in the data active means activity change below about -80%; inconclusive means between about -30% and that limit;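 further: parasites exposed to compound for two days anaerobically before the ATP read; on the % scale 0 is the no-effect control and ±100 the full control effect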
#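 ATP-content bioluminescence gauges trophozoite survival. Cells (100/well) receive compound and incubate anaerobically for 48 hrs at 37 deg C; detection reagent follows for 15-30 min at room temperature.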
# Starred values were filed as active, the others as inactive; ? = inconclusive; · = no result shown; [ ] = dose if it differs, or a comment. A selection: hits, their analogues and other compounds. The true share with any hit is near 6.5%. Unless noted, the call rests on the fitted dose curve; in most records, active means well fitted curve in the direction sought with a large enough effect; inconclusive means small, poorly fitted or top-dose-only effect, or another doubt; inactive means no such curve, though single readings can be large; an effect the other way counts as inactive or inconclusive.
SMILES,HT1080 IDH1KD tx,IL1B secr inh,HT1080NT lethal,TGFb SMAD3 inh,HepG2 viability,Giardia kill
C=C(C)C1CC=C(C)/C(=N\NC(=O)CCc2ccccc2)C1 (stereo unspecified),16.7%,-14.7,24.6%,9.8%,3.9%,-5.8
O=C(NCC1CCCO1)c1ccc2c(=O)n(CC3CCCO3)c(=S)[nH]c2c1 (stereo unspecified),2.0%,30.4,11.8%,1.9%,-1.0%,-2.1
Cc1ccc(C)c(NC(=O)C2C3CCCC2C3c2ccccc2)c1 (stereo unspecified),2.6%,0.0,11.8%,12.1%,-10.4%,-9.0
CCN(CC(=O)NC(C)(C)C)C(=O)CCl,0.0%,-54.9*,4.9%,-10.0%,-0.4%,20.2
O=C(Nc1cccnc1)C1(F)C(F)(F)C(F)(F)C(F)(F)C(F)(F)C1(F)F,1.4%[9.24 µM],-67.3*,13.4%,-5.3%,13.7%,-8.7
Cc1cc(C)nc(SC2=CS(=O)(=O)c3ccccc32)n1,?,-97.7*,23.1µM*,2.9%,-37.0%,12.4
Cc1ccc(S(=O)(=O)N2CCN(C(=O)CC(C)n3cncn3)CC2)cc1C (stereo unspecified),9.5%,4.1,-3.4%,-2.1%,14.7%,-0.2
O=C(Nc1ccc(Cl)c([N+](=O)[O-])c1)ONC1=NCCCCC1,-21.9%,-53.5*,-2.8%,6.1%,-15.4%,1.1
O=C(Nc1cc(S(=O)(=O)N2CCOCC2)ccc1N1CCCCC1)c1ccccc1Br,11.0%,-59.3*,5.3%,-21.7%,6.5%,7.7
COc1cc(NC(=O)c2ccc(Cl)cc2)c(OC)cc1NC(=O)CN1CCOCC1,11.5%,?,21.4%,-14.4%,-4.6%,13.1
C/C=C/Cn1c(SCc2ccc(C)cc2)nc2c1c(=O)[nH]c(=O)n2C,?,-3.8,?,?,-38.7%,10.3
O=C1/C(=C/c2cccs2)N=C(c2cccs2)N1Nc1ccccc1,-18.4%,-70.4*,-14.2%,?,-60.4%,-7.9
COc1ccc(CN2CCN(Cc3cccc(Oc4ccccc4)c3)CC2)c(OC)c1OC,-16.4%,-89.0*,?,?,-34.1%,-8.8
COc1ccccc1-c1cc(C(F)(F)F)nc(S(=O)(=O)CCCC(=O)Nc2ccccc2F)n1,·,·,·,3.55µM*,11.2µM*,·
CCC[n+]1c2ccccc2cc2ccccc21,?,-99.0*,16.4µM*,?,-49.5%,-12.8
COc1ccc(CCNC(=S)Nc2ccc(OC)cc2)cc1,9.9%,2.5,5.2%,-19.7%,-27.0%,7.8
Cc1cccc(NS(=O)(=O)c2ccc3[nH]c4c(c3c2)CCCCCC4)c1,·,·,·,10µM*,20µM*,·
CCOC(=O)Cc1csc(SCC(=O)Nc2ccc3[nH]c(=O)[nH]c3c2)n1,-1.4%,12.5,5.0%,-13.1%,-14.0%,3.9
Cc1ccc(Cl)c(OCC(=O)Nc2cc(S(=O)(=O)N3CCOCC3)ccc2N2CCCC2)c1,-0.4%,-58.6*,1.4%,-0.8%,0.1%,0.7
Cn1c(-c2ccccc2)c(C(=O)CCl)c2ccccc21,10.3µM*,-117.7*,14.6µM*,?,-55.4%,-11.7
Cc1ccc(S(=O)(=O)N2CCC(=O)N(C(COCc3cccc(C(F)(F)F)c3)Cc3ccccc3)CC2)cc1 (stereo unspecified),-10.3%,33.1,-0.7%,-20.4%,-23.3%,6.3
COc1cc2sc3ccc(C#CC4(O)CCCCC4)cc3c(=O)c2cc1OC,?,0.0,-22.9%,-4.5%,-13.7%,-17.3
CN1CCC(N2CCN(C3CN(Cc4cn(Cc5ccc(F)cc5)nn4)S(=O)(=O)C3)CC2)CC1 (stereo unspecified),4.6%,2.6,13.6%,·,·,·
CN(C)CCCSc1nc(-c2ccccc2)nc2c1CCC2,-10.0%,-53.1*,-22.3%,3.5%,-22.6%,-15.1
CN(N)c1nc(-c2ccccc2)cc(-c2ccccc2)n1,-5.0%,-63.9*,-0.1%,10.9%,-1.4%,-14.9
SMILES,HT1080 IDH1KD tx,IL1B secr inh,HT1080NT lethal,TGFb SMAD3 inh,HepG2 viability,Giardia kill
Cc1ccc(N2NC(=O)/C(=C\c3cc4c(cc3[N+](=O)[O-])OCO4)C2=O)cc1C,-0.5%,-104.9*,-14.5%,-5.5%,-23.6%,-6.9
CC(=O)Nc1ccc(NC(=O)c2ccc3c(c2)N(Cc2cccc(Cl)c2)C(=O)c2ccccc2S3(=O)=O)cc1,·,·,·,-1.3%,-51.2%,·
S=C1N(c2ccccc2)C(c2ccc(Cl)cc2)N2CCCN12 (stereo unspecified),0.1%,-10.4,-5.6%,-9.4%,-14.6%,-23.9
COc1ccc(NC2=NCC(Cc3ccc(Br)cc3)S2)cc1 (stereo unspecified),20.6µM*,-90.7*,?,?,-39.8%,11.9
Cc1ccc(S(=O)(=O)N2CCOCC2)cc1NC(=O)COC(=O)c1cnc(Cl)c(Cl)c1,-0.2%,-87.2*,0.9%,?,0.0%,6.3
O=c1[nH]c(/C=C/c2ccc(OC(F)F)cc2)nc2c1cnn2-c1ccccc1,17.5%,-56.1*,27.1%,6.8%,3.2%,6.0
CC[C@@]1(c2ccccc2)C(=O)N(C(=O)OC)N1C(=O)OC,6.4%,?,16.4%,-27.6%,-15.1%,10.0
Cc1ccc(CNS(=O)(=O)c2ccc(-c3cnc(C4CC4)o3)cc2)cc1,2.7%,10.1,0.0%,?,-6.2%,-9.2
CC(C)(C)OC(=O)N1CCN(C(=O)c2[nH]cnc2C(=O)Nc2ccc(Cl)cc2)CC1,16.3%,-52.2*,20.4%,-0.3%,-0.9%,-3.5
CCc1cccc(NS(=O)(=O)c2ccc3c(c2)n(C)c(=O)n3C)c1,-15.7%,-25.6,-12.0%,-9.4%,-24.1%,-0.3
Cn1c(=O)c([N+](=O)[O-])c(-n2cnc3ccccc32)c2ccccc21,?,-98.2*,?,12.6µM*,-45.1%,5.5
CC(C)N1CCN(C(=O)c2ccc(NC(=O)c3ccc(Br)o3)cc2)CC1,12.9%,-8.3,?,-5.4%,-0.2%,6.1
O=c1[nH]nc(SCc2ccccc2Cl)n1-c1ccc2c(c1)OCCO2,-13.4%,·,-17.9%,-4.6%,-1.9%,-6.2
NNc1nc(-c2ccccc2)cc(-c2ccc(Br)cc2)n1,?,-55.7*,?,?,-35.0%,0.8
Cc1cccc(C)c1NC(=O)C(Cl)=C(Cl)Cl,?,-58.8*,?,-2.3%,-0.4%,37.0
COc1ccc(NC(=O)Cn2ncc(Cl)c(Cl)c2=O)cc1S(=O)(=O)N1CCOCC1,20.6µM*,-53.6*,-20.8%,?,5.4%,-4.1
CN(C)c1nc(SCCOC(=O)COc2ccc(Cl)cc2Cl)nc(N(C)C)n1,1.1%,33.0,1.9%,-0.2%,3.2%,-0.6
